Measured values as given in ChEMBL document CHEMBL3988442, “University of Dundee, Small-Polar-MMV Screening Library” (2021).
About 13,000 (27%) of roughly 48,000 compounds showed an effect of 50% or more. This is one part of the list.

These compounds were tested on Wolbachia pipientis (assay: Anti-Wolbachia Cell-Based Screen). Details: 5 µM.
Type: functional
Design: scale not given: in the data most compounds retested in dose-response had high values

SMILES | Percent Effect [%]
CC(NCCn1cccn1)c1ccccc1F (stereo not drawn) | 17.82
CC1CN=C(N2CCN(C(=O)Nc3nc(-c4ccccc4)ns3)CC2)S1 (stereo not drawn) | -2.569
CN1CCN(C(=O)c2nc3c(s2)CCCN3C(=O)C2CC2)CC1.O=C(O)C(F)(F)F | -2.349
NC(=O)NC(=O)CCn1ccc(-c2ccc(F)cc2)n1 | -9.81
CCN(CC1CCOCC1)C(=O)CCNC(=O)c1ccccc1F | -3.146
COc1ccccc1Oc1ncccc1CNC(=O)[C@H](N)CC(C)(C)C | -16.84
Cc1nc(C(=O)N2CCc3[nH]nc(Nc4ccccc4)c3C2)co1 | 140.3
COc1ccc2nc(C3CC3)cc(C(=O)NCc3noc(C)n3)c2c1 | 1.07
COCC(C)N(Cc1ccccc1OC)C(=O)c1cc(C)[nH]c(=O)c1 (stereo not drawn) | -10.95
COc1cc2c(cc1OC)CN(C(=O)NCC1CCCO1)CC2 (stereo not drawn) | 106.4
CCCc1cc(=O)[nH]c2nnc(SCC(=O)NCc3ccc(C)cc3)n12 | -24
N#CCCN(C(=O)CN1CCCC1c1ccccc1Cl)c1ccccc1 (stereo not drawn) | -18.96
Cc1csc(CCCNC(=O)[C@H]2CNC[C@@H](C(=O)N3CCCC3)C2)n1 | 5.026
Cc1cc(C(=O)N2CCNC(=O)CC2)c(C)n1CC(F)(F)F | -3.477
CCN(CC)c1ncccc1CNCc1cc2ccccc2s1 | 111.2
Cc1ccc(C(=O)N2CC[C@H]3O[C@@H](c4noc(C)n4)C[C@H]3C2)o1 | 6.095
Cc1noc(C2CCN(C(=O)CN(C)c3ccc(Cl)cn3)CC2)n1 | -9.214
O=C(c1cc(COc2ccc3c(c2)OCO3)[nH]n1)N1CCCC(O)C1 (stereo not drawn) | -9.09
Cc1ccc(N2CCCC(NCc3ccc(-n4ccnc4)cc3)C2)nn1 (stereo not drawn) | 9.457
CCc1nc(C2CCCN(C(=O)c3cccc(Cl)c3)C2)no1 (stereo not drawn) | 126.3
NC(=O)C1CCN(c2nccc(-c3c[nH]nc3C3CCCCC3)n2)CC1 | 81.82
Cc1ccc2c(n1)N(Cc1cccnc1)CCN(C(=O)C1CCC1)C2.O=C(O)C(F)(F)F.O=C(O)C(F)(F)F | -8.761
COc1cc2ncn(Cc3ncc[nH]3)c(=O)c2cc1OC | 88.22
CC(C#N)CNS(=O)(=O)c1ccc(F)c(Br)c1 (stereo not drawn) | -7.227
OC1(CN2CCCC2)CCCN(Cc2ccc(F)cc2Cl)C1 (stereo not drawn) | -5.76
Cc1cc(NC(=O)c2nc(N3CCCC3)ncc2Cl)nc(C(C)C)n1 | -9.396
CCO[C@H]1CN(CC2CCOCC2)[C@@H]2CCCO[C@H]12.O=C(O)C(F)(F)F | 93.44

SMILES | Percent Effect [%]
CCCc1nc(CN2CCN(Cc3noc(CCC)n3)CC2)no1 | 0.9498
CSCCC(C)NC(=O)N(C)Cc1cc(Cl)cn1C (stereo not drawn) | -13.17
CCc1nsc(N2CCCN(C(=O)COc3ccccc3)CC2)n1 | 6.055
CC(=O)NCCNC(=O)c1sccc1Br | 4.913
Cc1ncccc1CNCC1COC2(CCCCC2)O1 (stereo not drawn) | -0.2961
CC(C)n1nc(CN(C)C)c2c1CN(C(=O)CC1CC1)CC2.O=C(O)C(F)(F)F | -12.31
CC(C)CC(C#N)NC(=O)CCNC(=O)C(C)(C)C (stereo not drawn) | 9.809
Cc1csc(N2CCN(CCc3ccccn3)CC2C)n1 (stereo not drawn) | 3.431
CC1=N[C@@]2(CC[C@@H]3CN(CC(C)C)C[C@@H]32)C(=O)N1C.O=C(O)C(F)(F)F | 8.258
O=C(c1cnc(C2CC2)s1)N1CCCC(n2cccn2)C1 (stereo not drawn) | 6.794
COc1ncccc1NC(=O)N1CCC(CNC(C)=O)CC1 | 2.478
O=C(NCC1CCOC1)c1cc(-c2cccc(Cl)c2)on1 (stereo not drawn) | 10.92
COC(=O)C1CCN(C(=O)Nc2cc(-n3cccc3)ccc2F)CC1 | -12.66
CCC(CCN)n1ccc(C(F)(F)F)n1 (stereo not drawn) | 101
CC(C)c1nc2n(n1)CC(Nc1ncnc3c1CCC3)CC2 (stereo not drawn) | -10.8
CC(=O)Nc1ncc(S(=O)(=O)N2CCCC(C)C2)s1 (stereo not drawn) | -1.419
Cc1ccc(CCCC(=O)N(C)CCN2CCOCC2)cc1 | -4.729
O=C(NCCN1CCCC1)c1cc2c(s1)CCN2C(=O)c1ccccc1 | 91.37
O=C(NCC1CC1)C1CCC2(CCN(C(=O)c3ccoc3)CC2)O1 (stereo not drawn) | 90.09
N#Cc1cc(F)c(NCCc2ccc(F)cc2)c(F)c1 | -6.207
COCc1ncc(CN2CCC(Oc3ccccc3OC)CC2)cn1 | 3.684
CS(=O)(=O)N1CCC(CSc2ccccc2)C1 (stereo not drawn) | 7.413
CC(C)CC(C#N)NC(=O)c1ccc(Oc2cccnc2)cc1 (stereo not drawn) | 0.407
CCN1CC2(CC1=O)CN(C(C)=O)CCN(C(=O)NC)C2 (stereo not drawn) | 104.3
Cc1ccc(C(=O)N2CCCC(c3nncn3C)C2)c(C)c1 (stereo not drawn) | 142.4
COCCN1C[C@H]2CC[C@@H]1CN(C(=O)CCc1c(C)nn(C)c1C)C2 | 8.536
